Measured values published in PubChem BioAssay (NCATS).
Records with an inconclusive call do not appear. Values without a mark were called inactive. The call rests on the fitted dose curve; in most records, active means well fitted inhibition curve with a large enough effect; inconclusive means small, poorly fitted or top-dose-only effect; inactive means flat fitted curve, though single readings scatter.

target: Calcium and integrin-binding protein 1 (Homo sapiens) (UniProt Q99828); assay: Primary qHTS for Identification of Calcium Integrin Binding Protein 1 (CIB1) Competitor (AID 1508620); conditions: CIB1-GST / FITC-alphaIIb peptide fluorescence polarization; series mostly up to 114 µM; activity change, negative = inhibition: at the top concentration;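 further: GST tagged CIB1 binding a fluorescein labelled alphaIIb integrin peptide tracer; top concentration of the series differs between compounds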
Method in brief: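 CIB1-GST (1 uM final) and compound incubated 15 min at room temperature before adding FITC-alphaIIb peptide tracer (100 nM final). Competition for binding read by fluorescence polarization (ex 480, em 540) after another 15 min at room temperature.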
On the % scale 0 is the no-effect control and ±100 the full control effect.

Sequence of Calcium and integrin-binding protein 1 (Homo sapiens) (Q99828 whole entry, looked up): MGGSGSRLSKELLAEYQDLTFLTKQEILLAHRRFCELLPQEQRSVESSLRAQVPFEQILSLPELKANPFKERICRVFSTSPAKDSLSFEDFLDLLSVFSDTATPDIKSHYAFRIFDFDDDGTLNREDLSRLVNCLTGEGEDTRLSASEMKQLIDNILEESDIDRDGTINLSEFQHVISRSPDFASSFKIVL

Compound | activity change, negative = inhibition
Cc1ccc(S(=O)(=O)N2CCN(c3nc(C#N)nc4ccccc34)CC2)cc1 | 4.07%
Cc1cc2c(s1)c1cnn(Cc3ccc(C(F)(F)F)cc3)c(=O)c1n2C | 1.04%
COc1ccc(N2Cc3cccc(C(=O)O)c3C2=O)cc1OC | -0.408%
Clc1ccccc1-c1ccc2ncnc(NCc3ccc4c(c3)OCO4)c2c1 | 2.27%
Cc1nnc(-c2cnn(C)c2N)n1CCc1ccccc1 | -3.52%
COc1ccc(C2Nc3ccccc3C(=O)N2Cc2ccccc2)cc1COc1ccc(C(N)=O)cc1 (centres undefined) | 3.92%
Fc1cc(F)cc(Nc2nc(Cl)nc(NC3CCCC3)n2)c1 | 1.62%
COc1ccc(C2Nc3ccccc3C(=O)N2Cc2ccccc2)cc1COc1cccc(C)c1 (centres undefined) | -3.92%
CCOc1ccc(CCNC(=O)c2cc3ccccc3o2)cc1OCC | 0.317%
CCOC(=O)C1CCN(C(=O)C(C)(C)NC(=O)Nc2ccc3sccc3c2)CC1 | -9.54%
COc1cc(F)c(S(=O)(=O)N2CCCN(S(=O)(=O)c3ccc(N)cc3)CC2)c(F)c1 | -0.108%
CCc1nn2c(=O)cc(N3C(C)CNCC3C)nc2s1 (centres undefined) | 0.291%
CC(=O)Nc1ccc(OCc2cccc(C3Nc4ccccc4C(=O)N3Cc3ccco3)c2)cc1 (centres undefined) | -12.4%
COc1ccc(C2=Nn3c(nnc3-c3ccccc3C)SC2)cc1 | -2.45%
Cc1ccc(N2CCN(S(=O)(=O)c3ccc4c(c3)CC(=O)N4)CC2)cc1 | 0.009% [at 228 µM]
C(=C\c1cccs1)/c1cccnc1 | 3.07%
O=S(=O)(c1ccsc1)N1CCN(c2nc(-c3cccs3)nc3ccccc23)CC1 | 1.91%
Cc1cnc(-c2ccccc2C(C)C)nc1NCc1cccs1 | 1.21%
CCOC(=O)C1CCN(C(=O)C2(NC(=O)Nc3ccc(F)cc3F)CCCCC2)CC1 | 3.07%
O=C(OCC#CCSc1nnc(-c2cccc3ccccc23)o1)c1ccncc1 | 0.615%

Compound | activity change, negative = inhibition
Fc1ccc(-c2ccc(Nc3nc(-c4ccncc4)nc4ccccc34)cc2F)c(F)c1 | 1.48%
COc1cccc(C2c3c(ncn(-c4ccccc4SC)c3=N)Oc3ccc4ccccc4c32)c1 (centres undefined) | 8.09%
COc1ccccc1C(=O)OCC#CCSc1nnc(-c2cccc3ccccc23)o1 | 5.37%
Cc1cc(C)c(C)c(S(=O)(=O)N2CCN(S(=O)(=O)c3ccc4c(c3)OCCO4)CC2)c1C | -2.41%
CC(=O)c1ccc(N2CCN(S(=O)(=O)c3ccc4[nH]c(=O)[nH]c4c3)CC2)cc1 | 36%
COc1cc(OC)cc(-c2nnc3n2N=C(c2ccc(OC)c(OC)c2)CS3)c1 | -6.1%
Cc1cc(NCc2ccc(-c3cccnc3)cc2)nc(-c2ccccc2C(C)C)n1 | 4.93%
Cc1cnc(-c2ccccc2CO)nc1NCc1ccc(-c2cccnc2)cc1 | 0.376%
Cc1ccnc(NC(=S)N2CCN(c3ccc(Br)cc3)CC2)c1 | -8.65%
Cc1cc(C)nc(NC(=S)N2CCN(c3ccc(C(F)(F)F)cc3C(F)(F)F)CC2)c1 | -17.3%
CC(C)c1ccccc1-c1nccc(NCc2ccc(-c3cccnc3)cc2)n1 | -1.04%
O=C(Cn1cc(CN(Cc2ccccc2)Cc2ccccc2)nn1)Nc1cc(C(F)(F)F)ccc1Cl | 0.524%
COc1ccc(NC(=O)Nc2ccc(-c3nc4ccccc4[nH]3)cc2)cc1OC | -17.5%
NC(=O)C1CCN(c2nc(-c3ccc4c(c3)OCCO4)cs2)CC1 | 1.22%
Cc1cc(C)nc(NC(=S)N2CCN(c3nccc(C(F)(F)F)n3)CC2)c1 | -12.7%
Cc1cc(-c2nnc3n2CCCCC3)c(C)n1-c1ccc(C(F)(F)F)cc1 | 2.74%
Cc1cc(NS(=O)(=O)c2ccc(NC(=O)Cc3ccc(Cl)cc3)cc2)no1 | -8.01%
Oc1cccc2cc(Nc3ccccc3)cnc12 | -22.5%
O=C(O)c1ccc(S(=O)(=O)N[C@H](Cc2ccc(O)cc2)C(=O)O)cc1 | -19.4%
